The target in this experiment is T1, Non-receptor tyrosine-protein kinase TNK1 (Homo sapiens) (UniProt Q13470).
T1 sequence (whole entry): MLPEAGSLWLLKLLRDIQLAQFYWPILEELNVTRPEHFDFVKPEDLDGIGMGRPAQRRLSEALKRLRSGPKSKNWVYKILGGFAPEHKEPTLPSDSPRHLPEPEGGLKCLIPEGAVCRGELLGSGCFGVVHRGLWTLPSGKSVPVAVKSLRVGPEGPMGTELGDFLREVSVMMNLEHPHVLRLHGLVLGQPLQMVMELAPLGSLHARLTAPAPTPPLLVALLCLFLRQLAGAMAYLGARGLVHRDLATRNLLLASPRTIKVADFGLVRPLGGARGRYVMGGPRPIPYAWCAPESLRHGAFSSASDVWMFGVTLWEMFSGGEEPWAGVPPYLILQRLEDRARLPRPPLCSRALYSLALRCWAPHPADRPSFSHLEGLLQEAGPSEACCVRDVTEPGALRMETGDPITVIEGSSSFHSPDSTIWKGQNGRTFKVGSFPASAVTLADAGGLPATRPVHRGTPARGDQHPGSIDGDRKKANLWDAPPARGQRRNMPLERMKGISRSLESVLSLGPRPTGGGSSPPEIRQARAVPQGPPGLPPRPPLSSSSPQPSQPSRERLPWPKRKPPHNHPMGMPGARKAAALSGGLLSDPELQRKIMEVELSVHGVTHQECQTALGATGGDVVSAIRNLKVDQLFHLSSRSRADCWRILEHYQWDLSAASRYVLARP
The following applies: at 1 µM.
Regarding `c1ccc(Oc2ccc(Nc3ncc(-c4ccccc4)o3)cc2)cc1`, the inhibition was 3.43%. In the case of `COc1cc(Nc2ncc3c(C)nc(-c4cccc(C(F)(F)F)c4)n3n2)cc(OC)c1OC` it was 48.8%; in that of `COc1cc2ncn(-c3cc(OCc4ccccc4C(F)(F)F)c(C(C)=O)s3)c2cc1OC`, 23.6%. As to `CCc1nccc2c1nc(-c1nonc1N)n2CC`, the inhibition was -5.44%. With `Cc1ccc(NC(=O)c2ccoc2)cc1-c1ccc(C(=O)NCC2CC2)cc1` the figure was 5.38%; with `NC(=O)c1ccc(Oc2nccc(-c3c(-c4ccc(F)cc4)ncn3C3CCNCC3)n2)cc1`, 4.01%; with `FC(F)(F)c1cccc(Nc2nccc(-c3cnn4nc(-c5ccccc5)ccc34)n2)c1`, 8.59%.

Consider `O=C(Nc1n[nH]c2cc(-c3ccccc3)ccc12)C1CC1`, for which the inhibition amounted to 7.79%. As to `N#Cc1ccc(Oc2nccc(-c3c(-c4ccc(F)cc4)ncn3C3CCNCC3)n2)cc1`, the inhibition is 2.6%. Regarding `COc1cc(C)c(N(C)C(=O)CN(C)C)cc1Nc1nc(Nc2cccc(F)c2C(N)=O)c2cc[nH]c2n1`, the inhibition stood at 6.22%. For the compound `O=C1Nc2ccccc2/C1=C/Nc1ccc(-n2cncn2)cc1`, the inhibition came to 14%. In the case of `CCN(CC)Cc1ccc(Nc2nccc(-c3cnn4ncccc34)n2)cc1`, the inhibition is 32%. For the compound `CN(C)CCOc1ccc(-c2cc(-c3ccc4c(c3)CCC4=NO)c(-c3ccncc3)o2)cc1`, the inhibition turned out to be 20.8%. With `COc1cc2ncn(-c3cc(OCCc4ccccc4)c(C(N)=O)s3)c2cc1OC` the figure was 13.5%; with `CN(c1ccc(NC(=O)Nc2c(Cl)cccc2Cl)cc1)c1ccnc(Nc2cccc(CS(C)(=O)=O)c2)n1`, 84.1%. With `NC(=O)c1cc(-c2ccncc2)cc(-c2ccccc2)c1N` the figure was 6.5%.

By inhibition is commonly meant the change of the read-out against control, counted positive when it falls.

Values taken from ChEMBL document CHEMBL1961873, “Compounds: GSK PKIS; Assays: Nanosyn kinase panel” (2012).
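Note: values are averaged percent inhibition of TNK1, compounds from the GSK published kinase inhibitor set.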
